Screening results deposited in PubChem BioAssay by National Center for Advancing Translational Sciences (NCATS).
IL-1B inflam inh – qHTS for Inhibitors of Inflammasome Signaling: IL-1-beta AlphaLISA Primary Screen; actives 4.7% (n = 360,000); activity change, % at 57.5 µM; THP-1 LPS/ATP IL-1B secretion, AlphaLISA, 16 h; stronger effect = lower value; in the data active = activity change below about -50%; inconclusive = mostly about -30% to -49%; note: % is set by controls: 0 for no effect and ±100 for the full control effect
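Secreted IL-1B measured by AlphaLISA bead assay after 16 h compound exposure of THP-1 cells; compounds (final up to 57.5 uM) added 1 h before LPS (250 ng/mL) and ATP (1.25 mM) stimulation; lower signal means less secretion.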
TGFb inhibitor – qHTS for Inhibitors of TGF-b; HepG2 CAGA-GFP TGF-b/SMAD3 reporter, GFP fluorescence, 18 h; TGF-beta stimulated, 500 pg/mL final; Potency, µM (titrated, usually from 46.1 µM), for inactives: at the top dose activity, negative = inhibition, hits mostly inhibitors; actives 1.2% (n = 410,000); AID 588855, 2011; note: potency is the fitted concentration of half-maximal effect; % is set by controls: 0 for no effect and ±100 for the full control effect; nearly all actives have a fitted effect of over 65% in size
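First, reporter cells (HEPG2 CAGA-GFP) rested 2 h at 37 degrees C. Next, compounds were pinned in and TGF-beta added to 500 pg/mL final. After 18 h, GFP was imaged per cell and summed per well.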
TDP1 block – qHTS Assay for Inhibitors of Tyrosyl-DNA Phosphodiesterase (TDP1). Tyrosyl-DNA phosphodiesterase 1 (Homo sapiens), Q9NUW8. recombinant TDP1, AlphaScreen DNA substrate cleavage. Potency, µM (series often up to 130 µM), inactives show at the top dose activity change, negative = inhibition, most hits filed as inhibitors. actives 0.28% (n = 350,000). AID 485290, 2010; note: potency is the fitted concentration of half-maximal effect; % is set by controls: 0 for no effect and ±100 for the full control effect; nearly all actives have a fitted effect of over 40% in size
Target sequence (Q9NUW8 whole entry, looked up): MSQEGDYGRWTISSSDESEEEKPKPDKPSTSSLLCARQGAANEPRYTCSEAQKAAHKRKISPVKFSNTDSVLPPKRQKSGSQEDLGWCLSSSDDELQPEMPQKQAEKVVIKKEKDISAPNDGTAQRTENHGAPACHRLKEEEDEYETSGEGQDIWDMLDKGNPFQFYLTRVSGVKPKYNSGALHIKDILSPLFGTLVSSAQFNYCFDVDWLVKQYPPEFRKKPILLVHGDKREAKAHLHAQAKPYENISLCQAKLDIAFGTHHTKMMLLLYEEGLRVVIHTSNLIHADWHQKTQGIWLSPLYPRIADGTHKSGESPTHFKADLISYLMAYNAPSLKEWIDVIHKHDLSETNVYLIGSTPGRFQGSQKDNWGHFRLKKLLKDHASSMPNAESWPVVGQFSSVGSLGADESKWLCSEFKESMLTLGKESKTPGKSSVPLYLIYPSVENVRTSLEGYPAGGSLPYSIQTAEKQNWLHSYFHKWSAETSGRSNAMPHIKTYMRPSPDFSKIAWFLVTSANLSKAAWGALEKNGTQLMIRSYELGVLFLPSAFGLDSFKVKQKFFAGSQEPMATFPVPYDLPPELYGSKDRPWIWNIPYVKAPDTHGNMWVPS
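Recombinant E. coli-expressed Tdp1 (1 nM) preincubated with compound 15 min at RT, then 5'-biotin/3'-phosphotyrosine-FITC DNA substrate (15 nM) added for 5 min. AlphaScreen beads (10 ug/ml) added, 10 min RT; tyrosine-FITC cleavage read as signal loss.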
TDP1 cell noCPT – qHTS for Inhibitors of human tyrosyl-DNA phosphodiesterase 1 (TDP1): qHTS in cells in absence of CPT | DT40 Tdp1-/- hTDP1 cells, no CPT, ATP luminescence, 48 h | Potency, µM (titrated, usually from 46.2 µM), for inactives: top-dose activity change, negative = growth inhibition, most hits filed as inhibitors | actives 15% (n = 420,000) | AID 686978, 2013; note: potency is the fitted concentration of half-maximal effect; % is set by controls: 0 for no effect and ±100 for the full control effect; nearly all actives have a fitted effect of over 55% in size
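Compound effects on proliferation are scored in DT40 Tdp1-/-;hTDP1 cells in the absence of CPT. ATP levels (CellTiter-Glo luminescence) are recorded after a ≥48 hr, 37 °C incubation.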
HepG2 viability – qHTS for Inhibitors of TGF-b: Cytotox Counterscreen; HepG2 CAGA-GFP viability, ATP luminescence, 18 h; Potency, µM (series often up to 46.1 µM), without a hit: top-dose activity change, negative = cytotoxicity, most hits filed as cytotoxic; actives 0.76% (n = 410,000); note: potency is the fitted concentration of half-maximal effect
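CellTiter-Glo luminescence gave cytotoxicity after 18 hours at 37 degrees C. The cells were HepG2 CAGA-GFP in 1% FBS DMEM, stimulated with 500 pg/mL TGF-beta after compound addition. %Activity was normalised to no-cell wells (complete cell-killing) and DMSO (no toxicity), and curves were fitted and classified.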
DT40 TDP1 CPT – qHTS for Inhibitors of human tyrosyl-DNA phosphodiesterase 1 (TDP1): qHTS in cells in presence of CPT; chicken DT40 Tdp1-/-;hTDP1 cells + 20 nM CPT, ATP luminescence, 48 h; actives 12% (n = 420,000); Potency, µM (doses to about 46.2 µM), without a hit: at the highest dose activity change, negative = growth inhibition, most hits filed as inhibitors; AID 686979, 2013; note: potency is the fitted concentration of half-maximal effect; % is set by controls: 0 for no effect and ±100 for the full control effect; nearly all actives have a fitted effect of over 55% in size
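Chicken DT40 Tdp1-/- cells stably complemented with human TDP1 were seeded at 400 cells/well in medium containing 20 nM camptothecin, exposed to pin-transferred compounds, and grown at 37 °C for at least 48 hr. Viability was read as ATP luminescence.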
An asterisk follows results filed as active; i = inactive; ? = inconclusive; / = not tested or not shown; [ ] = another dose, or the depositor's remark. Most compounds without a hit are left out; they make up all but 19% or so of the library. Unless noted, calls come from the whole dose curve; as a rule, active = well fitted curve in the direction sought with a large enough effect; inconclusive = small, poorly fitted or top-dose-only effect, or another doubt; inactive = no such curve, though single readings can be large; an effect the other way counts as inactive or inconclusive.

SMILES | IL-1B inflam inh | TGFb inhibitor | TDP1 block | TDP1 cell noCPT | HepG2 viability | DT40 TDP1 CPT
CCn1c(SCC(=O)NCc2ccco2)nnc1-c1ccc(N(C)C)cc1 | / | -23% | / | -17% | -26% | -11%
Clc1ccc(-c2csc(-c3nc(-c4ccc(Br)s4)cs3)n2)cc1 | / | 4% | 1% | -7% | 0% | 4%
CCC1CN(CCNC(=O)c2ccc3c(c2)OCCO3)Cc2cc(OC)ccc2O1 (centres undefined) | / | / | / | -25% | / | 9%[9.04 µM]
O=C(NNC(=O)c1ccc2ccccc2c1O)c1ccccc1Cl | 7 | -23% | 5% | 13µM* | -35% | ?
COC(=O)c1c(C)oc2ccc(N(C(=O)Oc3ccccc3)S(=O)(=O)c3ccc(Cl)c([N+](=O)[O-])c3)cc12 | -105* | -11% | 2% | 21µM* | 0% | ?
O=C(CCNc1cc(Cl)cc(Cl)c1)c1ccco1 | 18 | 3% | 2% | 13µM* | -24% | 13µM*
CCc1nnc(NC(=O)c2ccc3c(=O)n4c(nc3c2)CCC4)s1 | -2 | 7% | / | ? | 17% | -28%
COc1cc(C2C=C(C34CC5CC(CC(C5)C3)C4)NC(=S)N2)cc(OC)c1OC (centres undefined) | 0 | -12% | 8% | 5.8µM* | -16% | ?
Cc1ccc(S(=O)(=O)CC2CSc3nc4ccccc4n32)cc1 (centres undefined) | -3 | -15% | 3% | 1.8µM* | 2% | 1.8µM*
C=CCc1cccc2cc(-c3nc4ccc(C(=O)O)cc4[nH]3)c(=O)oc12 | / | -21% | / | -11% | -10% | 1%
CCN(Cc1ccccc1)C(=O)/C=C/c1ccccc1[N+](=O)[O-] | 0 | 0% | 4% | ? | 4% | 16µM*
CC(C)(C)c1ccc(OCCn2cc(C(=O)c3ccco3)c3ccccc32)cc1 | / | 19% | 3% | 23µM* | -17% | ?
Nc1nc(NCC2CCCO2)nc(NCC2CCCO2)c1[N+](=O)[O-] (centres undefined) | 27 | -1% | 3% | 0% | 1% | -10%
OCCC1CN(Cc2cnc(-c3ccc(Cl)cc3)nc2)CCN1C1CCCC1 (centres undefined) | -73* | 1% | 5% | 15µM* | 4% | 23µM*
Cc1ccc2nc(-c3ccc(NC(=O)CSc4ccccc4)cc3)[nH]c2c1 | 34 | -18% | 0% | 16µM* | -63% | 10µM*
COc1cc(C(CC(=O)Nc2cccc(C)n2)N2Cc3ccccc3C2=O)cc(OC)c1OC (centres undefined) | 6 | 1% | / | -9% | -6% | -18%
Cc1ccc(C(O)(CNCc2ccccc2)c2ccccc2)cc1 (centres undefined) | ? | -22% | / | ? | -47% | ?
CN(C)c1ccc(CNC(=O)Cn2ccc3cc(S(=O)(=O)N4CCCCCC4)ccc32)cc1 | / | 0% | 6% | 5.8µM* | -18% | ?
Cc1ccc2c(=O)cc(C(=O)Nc3cccc(C(F)(F)F)c3)oc2c1C | / | 0% | 2% | ? | -4% | -27%
CC1CN(CCCCOc2ccc(C(C)C)cc2)CC(C)O1 (centres undefined) | -1 | -5% | / | -28% | -21% | ?
Nc1ccccc1N=c1ssnc1Cl | 21 | 15% | 4% | ? | -9% | ?
COC(=O)c1[nH]c2ccccc2c1NC(=O)CN1CCN(Cc2ccc3c(c2)OCO3)CC1 | -16 | 27% | 1% | ? | -30% | ?
